Screening data deposited in PubChem by National Center for Advancing Translational Sciences (NCATS).
Shown is part of a subset that was picked to be rich in hits.
NS1 inh – inhibitors of influenza NS1 protein function. Potency, µM (titrated, usually from 46.1 µM), inactives show at the top dose activity, positive = more growth. 270,000 tested, 0.4% active. AID 2326; calls by dose curve; also: potency is read from the fitted curve at half-maximal effect; actives are rising curves; nearly all actives have a fitted effect of over 50% in size
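Recovery from NS1-induced slow growth read by OD600 in budding yeast switched to galactose assay medium (pH 6.0, -URA) at 1:100 dilution. Compound 23 nl per well; the matching strain lacking NS1 serves as control.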
Shiga inhibitor – inhibitors of Shiga toxin in Vero cells. inhibition, % at 38.7 µM. 290,000 tested, 9.2% active. Vero cells, Shiga toxin protein synthesis inhibition reporter; in the data active = inhibition mostly above about 28%, no sharp cut-off; inactive = mostly below about 43%; also: 0% is about no effect
CHX counter – counter-screen for Shiga toxin inhibitors: cycloheximide protein synthesis inhibition | cell reporter, cycloheximide protein synthesis inhibition counterscreen | max response, % | 300,000 tested, 12% active; in the data active = max response mostly above about 13%, no sharp cut-off; inactive = mostly below about 14%; also: read at 38.3 µM for the half of the compounds with a filed dose; 0% is about no effect
AmpC inh detg – inhibitors of E. coli AmpC beta-lactamase with detergent. AID 485294. P00811. 370,000 tested, 0.041% active. AmpC hydrolysis of nitrocefin, absorbance 480 nm, 0.01% Triton. Potency, µM (highest dose often 114 µM), for the others: at the highest dose activity change, negative = inhibition, most hits filed as inhibitors;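 also: potency is read from the fitted curve at half-maximal effect; 0% = no-compound wells and -100% = no-enzyme wells; nearly all actives have a fitted effect of over 25% in size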
Target sequence (P00811 whole entry, looked up): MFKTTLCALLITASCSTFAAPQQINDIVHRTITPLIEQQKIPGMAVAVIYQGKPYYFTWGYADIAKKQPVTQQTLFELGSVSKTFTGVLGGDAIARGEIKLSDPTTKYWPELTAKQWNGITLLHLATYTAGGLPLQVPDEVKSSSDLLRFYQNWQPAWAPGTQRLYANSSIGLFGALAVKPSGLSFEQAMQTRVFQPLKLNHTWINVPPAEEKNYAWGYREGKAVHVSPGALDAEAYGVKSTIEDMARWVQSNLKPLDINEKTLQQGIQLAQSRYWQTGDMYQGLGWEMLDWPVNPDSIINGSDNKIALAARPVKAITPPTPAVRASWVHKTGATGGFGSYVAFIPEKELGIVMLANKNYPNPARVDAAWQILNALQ
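AmpC (5.3 nM in the dispensed reagent) in 20 mM phosphate pH 7.0 with 0.01% (detergent screen) or 0.0001% Triton X-100 was preincubated with compounds for 15 min at room temperature. Nitrocefin was then added from an 800 uM solution, and hydrolysis was followed at 480 nm.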
AmpC no deterg – AmpC beta-lactamase inhibition without detergent; 330,000 tested, 0.52% active; Potency, µM (highest dose often 57.1 µM), inactives show at the top dose activity change, negative = inhibition, usual class: inhibitors; P00811; AmpC nitrocefin hydrolysis, absorbance 480 nm, 0.0001% Triton;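 also: potency is read from the fitted curve at half-maximal effect; plate controls were no compound for no effect and no enzyme for full effect; nearly all actives have a fitted effect of over 20% in size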
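AmpC (5.3 nM in the dispensed reagent) in 20 mM phosphate pH 7.0 with 0.01% (detergent screen) or 0.0001% Triton X-100 was preincubated with compounds for 15 min at room temperature. Nitrocefin was then added from an 800 uM solution, and hydrolysis was followed at 480 nm.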
Numbers without * were called inactive; u = inconclusive; x = no result shown; + = active, no number; [ ] = remark or other dose. Unless noted, calls follow the shape of the dose curve; as a rule, active = well fitted curve in the direction sought with a large enough effect; inconclusive = small, poorly fitted or top-dose-only effect, or another doubt; inactive = no such curve, though single readings can be large; an effect the other way counts as inactive or inconclusive.

SMILES | NS1 inh | Shiga inhibitor | CHX counter | AmpC inh detg | AmpC no deterg
O=C(N/N=C/c1cn(-c2cccs2)nc1-c1ccccc1)c1ccccc1Cl | u | 102* | 21* | 3% | -28%
CCn1nc(C(=O)Nc2ccc(C)c(C)c2)c(Cl)c1Cl | -6% | -2 | 14 | 4% | -15%
COc1ccccc1-c1cc(C(=O)NN)[nH]n1 | u | 17 | 11 | -10% | -54%
COc1cc(CNC(=O)c2ccc3nc(Cc4ccccc4)oc3c2)cc(OC)c1OC | x | x | x | 17% | x
CCCNC(=O)C(Cc1ccc(OC)cc1)NC(=O)c1ccc(Cl)cc1 (stereo not drawn) | x | x | x | 6% | -10%
Cc1cccc2sc(N(CCCN(C)C)C(=O)c3ccc(S(=O)(=O)N4CCc5ccccc5C4)cc3)nc12 | 6% | 15 | 18 | 0% | 184%
CCOC(=O)c1ccc(NC(=S)NNC(C)(C)C)cc1 | -42% | 84* | 61* | 8% | -10%
CN1CCN(C(=O)C2CC(=O)N(c3ccc(Cl)cc3)C2)CC1 (stereo not drawn) | -6% | -10 | -3 | -1% | -5%
COc1ccccc1C(=O)NNC(=O)c1ccccc1F | -2% | 58* | 47* | u | -6%
Cc1ccc(C)c(-c2nc3cc(N)ccc3o2)c1 | 14% | 28* | 11 | -6% | 3%
Cc1c(C(=O)Nc2nccs2)oc2ccc(Br)cc12 | x | x | x | x | -28%
O=C(NCC1CCCO1)c1ccc(COc2ccccc2Br)cc1 (stereo not drawn) | -14% | + | 15 | -2% | 81%
Cc1cc([N+](=O)[O-])nn1CCCC(=O)NC1CCCCC1 | x | -6 | -5 | -1% | -15%
CC(C)(C)C1CCc2c(sc(NC(=O)c3ccccc3F)c2C(=O)NCc2ccco2)C1 (stereo not drawn) | x | x | x | -4% | x
COc1ccccc1CCNC(=O)c1cccn1-c1nnc(N2CCCC2)s1 | x | x | x | 5% | x
CC(C)C1Cc2c(sc3ncnc(NN)c23)CO1 (stereo not drawn) | -6% | 2 | -5 | -2% | -2%
CCOC(=O)C1CCCN(C(=O)c2ccc3oc(Cc4ccccc4)nc3c2)C1 (stereo not drawn) | -47% | 76* | 48* | u | 100%
CCOC(=O)C1(Cc2ccccc2Cl)CCN(C(=O)CCn2ccnc2C)CC1 | -5% | 68* | 42* | u | 82%
Cc1ccc(C(=O)COC(=O)CN2C(=O)C3C4CCC(C4)C3C2=O)cc1C (stereo not drawn) | -2% | 7 | 12* | 4% | 54%
CCOC(=O)CCc1c(C)nc2cc(-c3cc(OC)cc(OC)c3)[nH]n2c1=O | x | x | x | 0% | x
CC1SC(C)C(=O)N(CC(=O)NC2CCCCC2)C1=O (stereo not drawn) | x | -25 | -7 | 3% | 1%
CC(C)Cc1nnc(NC(=O)c2ccc(N3CCCC3=O)cc2)s1 | x | x | x | 2% | -20%
COc1ccc(C(=O)Nc2cccc(/C=C/c3nc4ccccc4c(=O)[nH]3)c2)cc1 | 1% | 107* | 20* | -1% | -39%
COc1ccc2c(c1)Sc1ccccc1N2 | x | 29 | 31* | u | -27%
O=C(O)CSCC(=O)N1CCCN(c2nc3ccc(Cl)cc3s2)CC1 | 4% | 21 | -3 | -15% | -9%
SMILES | NS1 inh | Shiga inhibitor | CHX counter | AmpC inh detg | AmpC no deterg
CN1CCN(c2nc3c(S(=O)(=O)c4ccccc4)nnn3c3ccsc23)CC1 | x | x | x | 17% | x
Cc1ccc(NC(=O)C2=C(C(=O)O)CCCC2)cc1Br | 0% | 25 | 10 | -2% | -17%
Cc1noc(/C=C/c2ccco2)c1S(=O)(=O)N1CCC(C(=O)N2CCc3ccccc3C2)CC1 | 9% | 47* | 19* | u | -1%
Cc1ccc(F)c(C2C3C=CCC(C)C3C(=O)N2Cc2ccccc2)c1 (stereo not drawn) | x | 8 | -4 | x | x
N#CC1(C#N)CC(C=O)=C(N)C1(C#N)CC(=O)C12CC3CC(CC(C3)C1)C2 (stereo not drawn) | -11% | -14 | -5 | -10% | 16µM*
CC12CCCCC1(O)[N+](=O)C1=C(CCCC1)N2[O-] (stereo not drawn) | 3% | 86 | 15* | -24% | -7%
CN(C)C(=O)COc1ccc(C(=O)/C=C/c2cccnc2)cc1 | 11% | -2 | 7 | -12% | -3%
COCCNc1nc2sc3c(c2c(=O)n1Cc1ccco1)CCCCC3 | -5% | 30* | 28* | u | 3%
